The values below come from the supplement of paper PMC9801561.

± gives the standard deviation of the averaged measurements.
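Wherever DuctApe activity index of respiration/growth curve (0 no growth to 9 maximum) is given: biolog PM4 phosphorus and sulfur plates, tetrazolium violet dye reduction read in the OmniLog every 15 min, kinetic curves scored by DuctApe, each plate run in triplicate.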

In the first test the test system is Escherichia coli Nissle 1917. As to the kind of experiment: area under OmniLog respiration curve over 48 h (OmniLog units x h); higher = more growth / nutrient utilisation; extreme values may be limits of the assay. The conditions noted are these: nutrient role: C-Source, carboxylic acid; incubation: 48 h, 37 °C.
For `C/C(=C/C(=O)O)C(=O)O` [Citraconic acid], the “area under OmniLog respiration curve” value amounted to 4.72.

Consider `CO[C@@H]1O[C@H](C(=O)O)[C@@H](O)[C@H](O)[C@H]1O` [b-Methyl-D-Glucuronic acid], for which the “area under OmniLog respiration curve” value was 6620 ± 580.

In the case of `CC(=O)N[C@H]1[C@H]([C@H](O)[C@H](O)CO)OC(O)(C(=O)O)C[C@@H]1O` (stereo partly specified) [N-Acetyl-Neuraminic acid], the “area under OmniLog respiration curve” value was 6140 ± 840.

For the molecule `O=C1CC[C@@H](C(=O)O)O1` [a-Hydroxyglutaric acid-g-Lactone], the “area under OmniLog respiration curve” value is 4.72.

Take `O=C(O)[C@H](O)[C@@H](O)[C@H](O)[C@H](O)CO` [D-Gluconic acid]: the “area under OmniLog respiration curve” value came out at 10300 ± 700.

As for `C/C=C/C=C/C(=O)O` [Sorbic acid], the “area under OmniLog respiration curve” value came out at 7.09 ± 4.1.

On to `CCCC(=O)C(=O)O` [a-Keto-Valeric acid], for which the “area under OmniLog respiration curve” value stood at 4.72.

`O=C(O)C[C@H](O)C(=O)O` [L-Malic acid]: the “area under OmniLog respiration curve” value was 8910 ± 230.

The same test, now with this note: nutrient role: sole nitrogen source (pyruvate carbon); incubation: 48 h, 37 °C.
Consider `N[C@H](CO)C(=O)O` [D-Serine], for which the “area under OmniLog respiration curve” value was 7130 ± 1200.

`NC(=O)NC1NC(=O)NC1=O` (stereo unspecified) [Allantoin]: the “area under OmniLog respiration curve” value turned out to be 500 ± 670.

As to `N[C@@H]1C(O)O[C@H](CO)[C@@H](O)[C@@H]1O` (stereo partly drawn) [D-Mannosamine], the “area under OmniLog respiration curve” value amounted to 1020 ± 700.

As to `C[C@H](N)C(=O)NCC(=O)O`, the “area under OmniLog respiration curve” value came out at 8020 ± 1200.

For the molecule `NC(=O)CC[C@H](N)C(=O)O` [L-Glutamine], the “area under OmniLog respiration curve” value came out at 8560 ± 1200.

As for `NCCN` [Ethylenediamine], the “area under OmniLog respiration curve” value is 4.72.

As for `N[C@H]1C(O)O[C@H](CO)[C@H](O)[C@@H]1O` (stereo partly drawn) [D-Galactosamine], the “area under OmniLog respiration curve” value was 11.2 ± 11.

As for `CC(C)[C@H](N)C(=O)O` [L-Valine], the “area under OmniLog respiration curve” value amounted to 2650 ± 990.

`OC[C@H]1O[C@@H](n2cnc3c(O)nc(O)nc32)[C@H](O)[C@@H]1O` [Xanthosine]: the “area under OmniLog respiration curve” value amounted to 2070 ± 1300.

For `C[C@H](N)C(=O)N[C@@H](CCC(=O)O)C(=O)O`, the “area under OmniLog respiration curve” value stood at 8550 ± 1300.

Staying with this test, now noted: nutrient role: sole phosphorus source (pyruvate carbon); incubation: 48 h, 37 °C.
As for `O=C(O)COP(=O)(O)O` [Phospho-Glycolic acid], the “area under OmniLog respiration curve” value was determined as 9060 ± 940.

For `Nc1ncnc2c1ncn2[C@@H]1O[C@@H]2COP(=O)(O)O[C@H]2[C@H]1O` [Adenosine 3`,5`-Cyclic Monophosphate], the “area under OmniLog respiration curve” value was found to be 5670 ± 1300.

In the case of `O=C(O)[C@H](O)[C@@H](O)[C@H](O)[C@H](O)COP(=O)(O)O` [6-Phospho-Gluconic acid], the “area under OmniLog respiration curve” value came to 9360 ± 510.

`O=P(O)(O)OC(CO)CO` [b-Glycerol Phosphate]: the “area under OmniLog respiration curve” value came out at 8820 ± 470.

For `C[C@@H](OP(=O)(O)O)[C@H](N)C(=O)O` [O-Phospho-L-Threonine], the “area under OmniLog respiration curve” value came out at 9330 ± 620.

Regarding `Nc1ncnc2c1ncn2[C@@H]1O[C@H](CO)[C@@H](O)[C@H]1OP(=O)(O)O` [Adenosine 2`-Monophosphate], the “area under OmniLog respiration curve” value was determined as 9880 ± 610.

The same test, now with this note: nutrient role: sole sulfur source (pyruvate carbon); incubation: 48 h, 37 °C.
With `NCCS(=O)(=O)O` [Taurine], the “area under OmniLog respiration curve” value worked out at 7830 ± 160.

Take `CC(=O)N[C@@H](CS)C(=O)O` [N-Acetyl-L-Cysteine]: the “area under OmniLog respiration curve” value is 55.4 ± 54.

For the molecule `C[C@H](CCC(=O)NCCS(=O)(=O)O)[C@H]1CC[C@H]2[C@@H]3[C@H](O)C[C@@H]4C[C@H](O)CC[C@]4(C)[C@H]3C[C@H](O)[C@]12C` [Taurocholic acid], the “area under OmniLog respiration curve” value turned out to be 2500 ± 890.

A further test relates to Escherichia coli Nissle 1917. Nature of the test: DuctApe activity index of respiration/growth curve (0 no growth to 9 maximum) (index 0-9); higher = more growth / nutrient utilisation, active = 3 or more; extreme values may be limits of the assay. The conditions noted are these: nutrient role: C-Source, amino acid; incubation: 48 h, 37 °C.
Turning to `NCC(=O)N1CCC[C@H]1C(=O)O`, the DuctApe activity index is 8 (active).

For `N[C@H](CO)C(=O)O` [D-Serine], the DuctApe activity index is 8.67 (active).

On to `C[C@H](N)C(=O)NCC(=O)O`, for which the DuctApe activity index is 7.67 (active).

Turning to `NC(=O)CC[C@H](N)C(=O)O` [L-Glutamine], the DuctApe activity index is 8.33 (active).

Consider `CC(C)[C@H](N)C(=O)O` [L-Valine], for which the DuctApe activity index is 0 (inactive).

Still in this test, the particulars now being: nutrient role: C-Source, carbohydrate; incubation: 48 h, 37 °C.
As for `OC[C@H]1OC(O)[C@H](O)[C@@H](O)[C@H]1O` (stereo partly drawn) [D-Galactose], the DuctApe activity index was 7.67 (active).

For the molecule `OC[C@@H](O)[C@@H](O)[C@H](O)[C@H](O)CO` [D-Mannitol], the DuctApe activity index is 7.67 (active).

Regarding `OC[C@H]1O[C@H](O[C@H]2O[C@H](CO)[C@@H](O)[C@H](O)[C@H]2O)[C@H](O)[C@@H](O)[C@@H]1O` [D-Trehalose], the DuctApe activity index was 8.67 (active).

Turning to `OCC(O)CO` [Glycerol], the DuctApe activity index was 7.67 (active).

For `OC[C@H]1O[C@@H](O[C@H]2[C@H](O)[C@@H](O)[C@@H](O)O[C@@H]2CO)[C@H](O)[C@@H](O)[C@H]1O` [a-D-Lactose], the DuctApe activity index was 7.67 (active).

`OC[C@@H](O)[C@@H](O[C@@H]1O[C@H](CO)[C@H](O)[C@H](O)[C@H]1O)[C@H](O)[C@@H](O)CO` [D-Lactitol]: the DuctApe activity index was 7 (active).

On to `CC1OC(O)C(O)C(O)C1O` [L-Fucose], for which the DuctApe activity index was 7.67 (active).

Consider `O[C@@H]1[C@@H](O)[C@@H](O)CO[C@H]1O` [L-Arabinose], for which the DuctApe activity index was 8 (active).

In the case of `OCC1OC(OC2C(CO)OC(O)C(O)C2O)C(O)C(O)C1O` [D-Cellobiose], the DuctApe activity index is 1.33 (inactive).

`OC[C@H]1O[C@@](CO)(O[C@H]2O[C@H](CO)[C@@H](O)[C@H](O)[C@H]2O)[C@@H](O)[C@@H]1O` [Sucrose]: the DuctApe activity index was 1.67 (inactive).

With `OC[C@H]1O[C@@H](Oc2ccc(O)cc2)[C@H](O)[C@@H](O)[C@@H]1O` [Arbutin], the DuctApe activity index was 0 (inactive).

Staying with this test, now noted: nutrient role: C-Source, carboxylic acid; incubation: 48 h, 37 °C.
Consider `C/C(=C/C(=O)O)C(=O)O` [Citraconic acid], for which the DuctApe activity index is 0 (inactive).

On to `CO[C@@H]1O[C@H](C(=O)O)[C@@H](O)[C@H](O)[C@H]1O` [b-Methyl-D-Glucuronic acid], for which the DuctApe activity index was 7.33 (active).

In the case of `CC(=O)N[C@H]1[C@H]([C@H](O)[C@H](O)CO)OC(O)(C(=O)O)C[C@@H]1O` (stereo partly specified) [N-Acetyl-Neuraminic acid], the DuctApe activity index is 7 (active).

Regarding `O=C1CC[C@@H](C(=O)O)O1` [a-Hydroxyglutaric acid-g-Lactone], the DuctApe activity index was 0 (inactive).

With `O=C(O)[C@H](O)[C@@H](O)[C@H](O)[C@H](O)CO` [D-Gluconic acid], the DuctApe activity index was 9 (active).

Turning to `C/C=C/C=C/C(=O)O` [Sorbic acid], the DuctApe activity index is 0 (inactive).

For `CCCC(=O)C(=O)O` [a-Keto-Valeric acid], the DuctApe activity index is 0 (inactive).

For `O=C(O)C[C@H](O)C(=O)O` [L-Malic acid], the DuctApe activity index was 8.67 (active).
